Screen size: about 360,000 compounds; about 650 (0.18%) were called active. The list comes from a sample in which actives are over-represented; it also holds similar structures and randomly drawn compounds. Unmarked numbers belong to inactive results. Cut-off read from the data, not from the text of the source: active = activation above about 30%; inactive = the rest.

Sequence of Thyrotropin-releasing hormone receptor (Homo sapiens) (P34981 whole entry, looked up): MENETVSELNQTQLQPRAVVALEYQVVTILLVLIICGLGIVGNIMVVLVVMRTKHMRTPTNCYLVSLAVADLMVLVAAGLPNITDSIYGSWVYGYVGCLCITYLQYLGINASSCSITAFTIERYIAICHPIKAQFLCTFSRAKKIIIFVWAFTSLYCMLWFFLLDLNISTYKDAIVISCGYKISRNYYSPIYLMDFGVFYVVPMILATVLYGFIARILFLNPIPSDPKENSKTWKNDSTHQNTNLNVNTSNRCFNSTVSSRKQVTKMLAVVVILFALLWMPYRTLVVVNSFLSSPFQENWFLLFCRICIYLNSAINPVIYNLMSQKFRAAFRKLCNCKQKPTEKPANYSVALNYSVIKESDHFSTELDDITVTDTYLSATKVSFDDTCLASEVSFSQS

The target of this assay is Thyrotropin-releasing hormone receptor (Homo sapiens) (UniProt P34981). The assay can be described thus: qHTS for Small Molecule Agonists and Allosteric Enhancers of Human TRH Receptor: Primary Screen for Agonists. Note: 0% is about no effect. The following applies: TRHR cells, calcium flux fluo-8, FDSS agonist mode; at 2 µM; stronger effect = higher value. The text has this:
NIH Chemical Genomics Center [NCGC] NIH Molecular Libraries Probe Centers Network [MLPCN] MLPCN Grant: MH089816-01 Assay Submitter (PI): Marvin Gershengorn This project aims to identify small drug-like molecules that activate (agonists) the thyrotropin releasing hormone (TRH) receptor (TRHR) or enhance its TRH-stimulated activity (allosteric enhancers). TRHR, a drug-accessible cell surface receptor expressed in specific brain regions, and its ligand TRH have been implicated in several central nervous system disorders, including depression and anxiety. Small molecule TRHR agonists or allosteric enhancers that are metabolically stable and able to cross the blood-brain barrier might serve as probes to elucidate the roles of brain TRH receptors in animal models, and might be valuable as lead compounds for the development of drugs to treat patients with central nervous system disorders. Upon TRHR-Gq activation in TRHR cells, intracellular calcium is released from stores in the endoplasmic reticulum. […] This primary screen measures compound-induced activation of calcium release.
For the HTS assay freshly prepared cells are plated at a density of 2000/well in 3 ul of complete DMEM medium containing 10% serum in 1536-well plates and cultured over night at 37 C in a humidified incubator with 5% CO2. The next day, 2 ul of a no wash calcium dye (ABD Bioquest) was added to the cells and plates were incubated at room temperature for 1 hour. For the assay, assay plates were loaded into the FDSS kinetic plate reader. A 10 cycle (1 second/cycle) baseline measurement is taken and then the FDSS online 1536 pintool delivers 23 nl of compound library (as well as TRH controls) to the plate. The plate is measured for kinetically at 1 cycle/sec for 180 seconds and is considered to be the agonist portion of the assay (eg, compounds which activate a positive calcium response during this portion are flagged as potential agonists). Following the 180 second read, 1 ul of either an EC20 (positive modulation assay) is delivered by an onboard pipette head. Measurements are taken kinetically for an additional 180 seconds. TRHR FDSS Screening Protocol 1. Reagent, 3 uL 2000 cells/well 1536 TC treated Black plate in media containing 10% FCS 2. Time, 18 hours, 33.5C 5% CO2 (cells grown at 37C) 3. Reagent, 2 uL ABD fluo-8 Ca dye 4. Time, 30 min-1.5hrs hours, Room temp (6 plates/batch) 5. Detector, EX 480/EM 530C, FDSS 10 cycles baseline (1sec/cycle) 6. Compound, 23 nL of stock solution from library 7. Detector, EX 480/EM 530C, FDSS […] (1sec/cycle) Agonist mode 8. Compound, 1 ul EC20 of TRH made up in HEPES HBSS, 10 nM final 9. Detector, EX 480/EM 530C, FDSS 100 cycles (1sec/cycle) Potentiator mode
In the case of `CC(=O)Nc1ccc(NC(=O)[C@@H](NC(=O)c2cccc(C)c2)C(C)C)cc1`, the activation is 0.205%.
To `O=S(=O)(c1ccc(Br)cc1)c1nnn2c1nc(NC1CCCCCC1)c1sccc12` belongs -0.704%; to `Cc1cc(C)cc(NC(=O)CSc2nc3nccnc3c(=O)n2CCc2c[nH]c3ccccc23)c1`, 0.728%; to `CCN(CC)c1ccc2oc(=O)c(C)nc2c1`, 100% (active).
As to `CCOC(=O)c1cc2c(=O)n3ccccc3nc2n(CCCOC)c1=NC(=O)C(C)Oc1ccccc1` (stereo unspecified), the activation was 0.485%.
As for `COc1ccc(-c2nc(Cn3c(=O)cc(C)c4c(C)nn(-c5ccccc5)c43)c(C)o2)c(OC)c1`, the activation is 0.643%.
As for `N#C/C(=C\c1ccccc1F)c1nc2ccccc2c(=O)[nH]1`, the activation is 3.32%.
With `CCC(=O)N1c2ccccc2CC1C(=O)N1CCN(c2cccc(OC)c2)CC1` (stereo unspecified), the activation is -0.304%.
With `CCCNC(=O)c1ccc2c(c1)ncn2-c1ccc(C)cc1C` the figure was -0.34%; with `Cn1c(=O)c2c(nc(SCC(=O)Nc3ccc(F)cc3)n2Cc2ccccc2)n(C)c1=O`, -1.27%; with `COc1ccc(NC(=O)CSc2nc3ccccc3n2CC(=O)N2CCCCC2C)cc1` (stereo unspecified), -0.312%.
`CN(Cc1ccccc1)C(=O)c1cn(C)c2ccc(S(=O)(=O)N3CCCCC3)cc2c1=O`: the activation was 0.115%.
To `CCCN(CCC)C(=O)C1CCCN(c2ncnc3c2nc2n3CCCCC2)C1` (stereo unspecified) belongs -0.956%; to `Cc1ccc(-n2nc(C)c3c(C)cc(=O)n(CC(=O)Nc4ccc(C(C)C)cc4)c32)cc1`, -0.803%.
Turning to `COc1cc(C(=S)NCc2ccccc2)cc(Br)c1O`, the activation was -0.891%.
For the molecule `COc1ccccc1C(=O)Nc1c(C(=O)N(C)Cc2ccccc2)sc2nc(C)c(Cl)c(C)c12`, the activation is -1.19%.
For the molecule `C=CCSc1nnc(N2C(=O)C(O)=C(C(=O)c3ccco3)C2c2ccc(F)cc2)s1` (stereo unspecified), the activation is 48.4% (active).
To `O=C(/C=C(O)/C=C/c1ccc(O)cc1)/C=C/c1ccc(O)cc1` belongs 150% (active).
Turning to `Cc1ccc2nc(/C(C#N)=C/c3ccc(-c4ccc(C(=O)OC(C)C)cc4)o3)[nH]c2c1`, the activation was 69.6% (active).
With `COc1cccc(N2CCN(S(=O)(=O)c3ccc4c(c3)CCCN4C(C)=O)CC2)c1`, the activation was -0.749%.
With `COc1ccccc1OCC(=O)Nc1nnc2n1CCS2` the figure was 0.414%; with `O=C(Nc1ccc(O)c(-c2nc3ccccc3o2)c1)c1ccc(-c2cccc(Cl)c2)o1`, 0.235%.
In the case of `COc1cc(OC)c(OC)cc1/C=C/c1nc2cc3ccccc3cc2c(=O)n1-c1ccc(F)c(Cl)c1`, the activation was 0.234%.
With `COc1ccc(-n2c(SCC(=O)Nc3ccc(Cl)c(C)c3)nc3n[nH]c(C)c3c2=N)cc1` the figure was 0.481%; with `Cc1cccc(C(=O)NCc2nnc(SC(C)C(=O)Nc3nnc(C)s3)n2C)c1` (stereo unspecified), -0.0214%; with `Cc1ccccc1NC(=O)CN1C(=O)C(C)(C)c2ccccc21`, 0.364%.
Consider `N#CN1CCC(NC(=O)c2ccc(F)cc2)CC1`, for which the activation was 1.13%.
On to `COc1cc(/C=C(\C#N)c2nc3c(s2)CC(C)CC3)ccc1O` (stereo unspecified), for which the activation is 38.3% (active).
`CCOc1ccc(C2C(=O)N(C3CCCCC3)CC(=O)N2CCC2=CCCCC2)cc1OC` (stereo unspecified): the activation was 0.439%.
As to `COc1cccc(N2CCN(C(=O)CCCCCn3c(=O)[nH]c4ccccc4c3=O)CC2)c1`, the activation is -0.437%.
Take `CCc1ccc2oc(-c3ccc(C)c(NC(=O)/C=C/c4ccco4)c3)nc2c1`: the activation is -0.323%.
To `Cc1ccccc1NC(=O)c1cc2c([nH]c1=O)CC(C)(C)CC2=O` belongs 1.28%; to `CN(c1ccccc1)c1ccc(/C=c2\s/c(=C(/C#N)C(=O)C(C)(C)C)n(Cc3ccco3)c2=O)cc1`, 40.8% (active); to `CCCNC(=O)C(CC)n1nc(CC)n2c(cc3oc(C)cc32)c1=O` (stereo unspecified), 0.892%.
For the molecule `CCOC(=O)c1c(S(=O)(=O)N2CCC(C(=O)NCc3ccccc3OC)CC2)c(C)n(C)c1C`, the activation was -0.102%.
For `COC1=C/C(=C/c2c(N)n3nc(CC(=O)N4CCOCC4)sc3nc2=O)C=CC1=O`, the activation is 15.5%.
Consider `COc1cc2ccccc2cc1C(=O)Nc1cccc(-c2nc3ccccc3o2)c1`, for which the activation was 0.963%.
Consider `CCOc1cc(/C=C(\C#N)C(=O)Nc2ccccc2C)ccc1OCc1cc(=O)n2nc(CC)sc2n1`, for which the activation is -1.33%.
`CCOc1ccc(NC(=O)c2cnn(-c3ccccc3)c2-n2cccc2)cc1`: the activation was -2.32%.
Turning to `COc1cccc2c1cc1c(=O)n(CC(=O)N3CCN(c4ccccc4)CC3)nc(C)n12`, the activation is 0.0688%.
As to `COC(=O)c1ccccc1NC(=O)c1ccc(C#N)cc1`, the activation is 0.34%.
With `O=C(CC(NCc1cccnc1)C(=O)O)Nc1ccc(O)cc1` (stereo unspecified) the figure was 0.363%; with `Cc1ccc2cccc(NC(=O)C(C)Oc3ccc(C)c(C)c3)c2n1` (stereo unspecified), 0.214%; with `O=S(=O)(c1ccc(Br)cc1)c1nnn2c1nc(N1CCOCC1)c1sccc12`, -0.0076%.
Regarding `O=C(Cn1cnc2c(oc3ccccc32)c1=O)Nc1ccc(OC(F)(F)F)cc1`, the activation is 0.788%.
To `CNC(=O)c1ccc(-c2nc(CN3CCc4ccccc43)c(C)o2)cc1` belongs -1.17%.

The record behind these values is PubChem BioAssay AID493084 (National Center for Advancing Translational Sciences (NCATS), 2011).
